# According to PMC5540273 (PLoS ONE, 2017):
# System: MAP3K2
# Details: concentration: 1 μM, replicates: in singlicate; n = 1
# 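Further: KINOMEscan kinase panel screen.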
row,SMILES,%Inh [%]
1,CS(=O)(=O)CCNCc1nc(-c2ccc3ncnc(Nc4ccc(OCc5cccc(F)c5)c(Cl)c4)c3c2)cs1.Cl [GW583340],0
2,Cc1ccc(O)cc1Nc1cc(C(F)(F)F)nc2ccc(-c3ccncc3)cc12 [GW630823],1
3,Nc1nc(-c2ccc3c(N)n[nH]c3c2)cc(N2CCC[C@@H](C(=O)Nc3ccccc3)C2)n1.O=C(O)C(F)(F)F.O=C(O)C(F)(F)F [GSK2288359],0
4,CN1c2ccc(-c3ccc(C(=O)NCCO)cc3)cc2-c2[nH]ncc2S1(=O)=O,36
5,Oc1ccc2ncnc(Nc3ccc(OCc4ccccc4)cc3)c2c1 [GI262866],0
6,Nc1nc(-c2ccccn2)c(-c2ccnc3ccccc23)s1 [GW548057],0
7,FC(F)(F)c1ccc(-c2cc(-c3c[nH]nc3-c3ccccn3)ccn2)cc1 [GW599550],0
8,Cn1cc(-c2ccc3c(c2)CCN3C(=O)Cc2cccc(C(F)(F)F)c2)c2c(N)ncnc21 [GSK2606414],9
9,NC(=O)c1sc(-n2cnc3ccccc32)cc1OCc1ccccc1F [GSK1024306],0
